According to PubChem BioAssay (NCI):
This is part of a sample that, as a whole, favours compounds with a hit. Of some 83,000 tested, about 20% had one in any assay.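 Single-concentration screen, 48 h exposure, 96-well plates. Endpoint: percent growth. Below 10 = active.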 Calls of active or inactive are those of the source.

These molecules were tested on MDA-MB-468 breast (assay: NCI-60 one-dose screen, 48 h (100 = growth as untreated, 0 = no growth, -100 = all killed)). Conditions: 10 µM unless noted.
Description: Growth inhibition of the MDA-MB-468 human Breast tumor cell line is measured as a screen for anti-cancer activity. Cells are grown in 96 well plates and exposed to the test compound for 48 hours. Compounds are tested at a single concentration, which is 10^-5 M for most compounds. The reported endpoint is percent growth (GI% or GIPRCNT), where numbers from 0 - 100% represent growth inhibition, and numbers from -100% - 0 represent cell death. For example, a value of 40 represents 60% growth inhibition. A value of 0 means no net growth occurred over the course of the experiment. A value of -40 indicates 40% of cells at the beginning of the experiment died by the end of the experiment. A value of -100 means all cells are dead at the end of the experiment.
NCI-60 Human Tumor Cell Lines Screen was performed using the standard one-dose NCI protocol, which is described in more detail at https://dtp.cancer.gov/discovery_development/nci-60/default.htm.
Compounds with GIPRCNT values below 10 were considered active. Activity score was based on GIPRCNT using the following formula: […]
Score is 0 for GIPRCNT values of 100 or above, 50 for GIPRCNT values of 0, and 100 for GIPRCNT values of -100.

Question: For `COC(=O)c1cc2c3c(cc(O)c2[nH]1)N(C(=O)C1Cc2cc(OC)c(OC)c(OC)c2N1)CC3CCl` (stereo not given), which growth is on record?
Answer: Its growth is -41.8% (active).

Question: With `COc1ccccc1Cn1cc(C#N)c(N)c1C(=O)c1ccc(Br)cc1` as the molecule, how does the growth read?
Answer: The growth was 72.2% (inactive).

Question: For `O=C1/C(=C/c2ccc(F)cc2)CN(C(=O)CCN2CCC(=NO)CC2)C/C1=C\c1ccc(F)cc1`, which growth is on record?
Answer: Its growth is -41.6% (active).

Question: How did the growth turn out when `CCOC(=O)C/C(=N\Nc1cc(=O)[nH]c2ccc(OC)cc12)C(=O)OCC` was run?
Answer: Its growth is 89.1% (inactive).

Question: Which growth does the source give for `CO[C@H]1/C=C/O[C@@]2(C)Oc3c(C)c(O)c4c(O)c(c(/C=N/N5CCN(C)CC5)c(O)c4c3C2=O)NC(=O)/C(C)=C\C=C\C(C)[C@H](O)[C@@H](C)[C@@H](O)[C@@H](C)[C@@H](OC(C)=O)[C@@H]1C` (stereo not given in full) here?
Answer: Its growth is 92.2% (inactive).

Question: For `COc1cc2c3c(c4c5ccccc5[nH]c4c2c(OC)c1OC)C(=O)N(CCN1CCOCC1)C3=O`, which growth is on record?
Answer: The growth was 65.7% (inactive).

Question: How did the growth turn out when `Cc1cc(C)c2c(n1)sc1c(Nc3ccc(O)cc3)ncnc12` was run?
Answer: Its growth is 23.8% (inactive).

Question: Which growth does the source give for `C=C(C)[C@@H]1CC[C@]2(C(=O)n3ccnc3)CC[C@]3(C)[C@H](CC[C@@H]4[C@@]5(C)CCCNC(C)(C)[C@@H]5CC[C@]43C)[C@@H]12` here?
Answer: Its growth is -11.1% (active).

Question: `O=C(NC1CCOCC1)c1ccc2c(c1)CN(c1ncc(Cc3cccc(-n4cccn4)c3)s1)CC2` was tested. Which growth did it give?
Answer: Its growth is 41.4% (inactive).

Question: Which growth does the source give for `COc1cnc2c(c1)C(=O)c1c-2n(CCCN2CCN(C)CC2)c(=O)c2cc(Cl)ccc12` here?
Answer: The growth was 54.2% (inactive).

Question: `Cc1ccc(S(=O)(=O)N2CCc3ccc(O)c4c3C2CCc2ccccc2-4)cc1` (stereo not given) was tested. Which growth did it give?
Answer: The growth was 106% (inactive).

Question: With `CCCCCCCCCCCCCCCCCCOc1ccccc1CC(=O)NCC[N+](C)(C)C` as the molecule, how does the growth read?
Answer: The growth was 19% (inactive).

Question: Which growth does the source give for `COc1cc2c(cc1-c1c(C)noc1C)ncc1nc(C3CCCCC3)n([C@@H](C)COC(F)F)c12` here?
Answer: The growth was 32.6% (inactive).

Question: How did the growth turn out when `O=C(CCCC(=O)N/N=C/c1cc(Cl)ccc1O)N/N=C\c1cc(Cl)ccc1O` was run?
Answer: Its growth is 10.3% (inactive).

Question: `CCCC(=O)Oc1ccc(/C(=C(\C)c2ccc(Cl)cc2)c2ccc(OCCN(CC)CC)cc2)cc1` was tested. Which growth did it give?
Answer: Its growth is -64.1% (active).

Question: For `CCCCCCCCCCCC[n+]1ccc(CCCCCCCCC)cc1`, which growth is on record?
Answer: The growth was -53.8% (active).

Question: How did the growth turn out when `COc1ccc(-c2cc(-c3ccc(Cl)cc3)nc(SCCCC(=O)NO)n2)cc1OC` was run?
Answer: Its growth is -55.5% (active).

Question: With `O=C(c1ccccc1)c1ccc2nc(-c3ccccc3Br)[nH]c2c1` as the molecule, how does the growth read?
Answer: Its growth is -57.2% (active).

Question: How did the growth turn out when `COc1ccc(-c2nnc(N3CCN(C(=O)CN4CCN(c5ccc(Cl)cc5)CC4)CC3)nc2-c2ccc(OC)cc2)cc1` was run?
Answer: The growth was 74% (inactive).

Question: With `CNc1nc2ncc(-c3c(C)noc3C)cc2n1Cc1ccccc1` as the molecule, how does the growth read?
Answer: The growth was 34.7% (inactive).

Question: Which growth does the source give for `Cn1cc(-c2nonc2-c2c[nH]c3ccc(F)cc23)c2cc(Br)ccc21` here?
Answer: Its growth is 58.7% (inactive).

Question: `COc1ccc(NC2=C(Br)C(=O)C(C)=C(C)C2=O)cc1` was tested. Which growth did it give?
Answer: The growth was -59% (active).

Question: For `CCOC(=O)C(Cc1ccccc1)n1c(O)c(/C=N/c2ncc(Cc3ccc(Cl)cc3Cl)s2)sc1=S` (stereo not given), which growth is on record?
Answer: The growth was -0.681% (active).

Question: With `COc1cc2c(c(OC)c1OC)C(=O)/C(=C/c1cc(C)c(O)c(C)c1)S2` as the molecule, how does the growth read?
Answer: Its growth is 5.19% (active).

Question: With `CCCCOc1ccc(/C=N/Nc2cc(C)nc3ccc(Br)cc23)cc1` as the molecule, how does the growth read?
Answer: Its growth is 32.2% (inactive).

Question: Which growth does the source give for `CSc1[nH]c(=O)ncc1F` here?
Answer: The growth was 98.1% (inactive).

Question: How did the growth turn out when `COc1ccc(N=Cc2c(O)ccc3c2oc2cc(Cl)c(O)c(Cl)c23)cc1` was run?
Answer: The growth was 72.5% (inactive).

Question: For `Cc1c(Cl)cccc1N=C=S`, which growth is on record?
Answer: Its growth is 97.8% (inactive).

Question: Which growth does the source give for `CC1=CC(=O)CC(C)(C)[C@@]1(O)/C=C/C(C)=C\C(=O)O` here?
Answer: The growth was -45.1% (active).

Question: With `O=C(CCC(=O)N1CCOCC1)OCCCCCCSc1ccc([N+](=O)[O-])c2nonc12` as the molecule, how does the growth read?
Answer: Its growth is -43.1% (active).

Question: How did the growth turn out when `COc1cccc(-c2nn(-c3ccccc3)cc2-c2ccnc(NCCCNS(=O)(=O)c3ccc(C(F)(F)F)cc3)c2)c1` was run?
Answer: Its growth is -9.51% (active).

Question: With `Fc1ccc2[nH]cc(-c3nonc3-c3c[nH]c4ccc(Br)cc34)c2c1` as the molecule, how does the growth read?
Answer: The growth was 44.3% (inactive).

Question: `CC(=O)OCCCCCCn1c2ccccc2c2c3c(c4c5ccccc5n(C)c4c21)C(=O)N(O)C3=O` was tested. Which growth did it give?
Answer: Its growth is 90.4% (inactive).

Question: For `COc1ccc(C(=O)CC(CC(=O)c2ccc(OC)cc2)c2c(C)nn(-c3ccccc3)c2Cl)cc1`, which growth is on record?
Answer: Its growth is 96.4% (inactive).

Question: For `COc1c2ccccc2c(OC)c2[nH]c(=O)ccc12`, which growth is on record?
Answer: The growth was 60.9% (inactive).

Question: With `CCOC(=O)c1ccc[nH]1` as the molecule, how does the growth read?
Answer: Its growth is 100% (inactive).

Question: `c1ccc(-c2n(Cc3ccc4ccccc4n3)cc[n+]2Cc2ccc3ccccc3n2)cc1` was tested. Which growth did it give?
Answer: Its growth is -12.3% (active).

Question: For `Cc1cc(C(=O)/C=C/c2ccc[nH]2)ccc1-n1ccc(C(F)(F)F)n1`, which growth is on record?
Answer: The growth was 90.2% (inactive).

Question: `CCN(CC)CCCCCNc1cc(OC(=O)c2ccc(Cl)cc2)cc2cccnc12` was tested. Which growth did it give?
Answer: Its growth is 71.6% (inactive).

Question: `CN(Cc1cnc2nc(N)nc(N)c2n1)c1ccc(C(=O)NC(CCC(=O)O)C(=O)O)cc1Br` (stereo not given) was tested. Which growth did it give?
Answer: The growth was 42.4% (inactive).
